The compounds below were run on Pectobacterium parmentieri SCC3193 (assay: DuctApe activity index (growth/respiration on compound as sole nutrient source, blank-subtracted) (activity index (0-3)); higher = stronger utilization of the compound, active = 3 or more). Conditions: nutrient role (plate category): phosphate & sulphur.
Description: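 Biolog Phenotype Microarray plates PM1, PM2A (carbon), PM3 (nitrogen) and PM4 (phosphorus/sulfur) inoculated with P. parmentieri SCC3193 in M9-C minimal salts medium with Biolog dye A, and read in the OmniLog for 46 h. Each well was tested in triplicate and the experiment was run twice. DuctApe computed a blank-subtracted activity index (AV, 0-3) from the mean curves; growth is positive at AV >= 3 and negative at AV <= 2.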

DuctApe activity index, inactive:
CSC[C@H](N)C(=O)O [S-Methyl-L-Cysteine] 1, O=P(O)(O)O[C@H]1O[C@H](CO)[C@@H](O)[C@H](O)[C@H]1O [D-Glucose-1-Phosphate] 1, NC(Cc1ccc(OP(=O)(O)O)cc1)C(=O)O (stereo in doubt) [O-Phospho-D-Tyrosine] 2, Nc1ncnc2c1ncn2[C@@H]1O[C@@H]2COP(=O)(O)O[C@H]2[C@H]1O [Adenosine 3`,5`-Cyclic Monophosphate] 0, Nc1nc2c(ncn2[C@@H]2O[C@H](COP(=O)(O)O)[C@@H](O)[C@H]2O)c(=O)[nH]1 [Guanosine 5`-Monophosphate] 1, CSCC[C@H](NC(=O)CN)C(=O)O 1

— the supplement of paper PMC6518042
